Screening data from PubChem BioAssay.
rCAG binder: molecules binding r(CAG) RNA repeats; inhibition, % at 3 µM; r(CAG) RNA repeat, TO-PRO-1 dye displacement fluorescence; actives 1.3% (n = 370,000);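 active means inhibition above the plate cutoff, the mean of all test compounds on that plate plus 3 SD, cut at about 35% in these data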;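 further: 0% = DMSO alone and 100% = 100 µM mitoxantrone as full dye displacement; higher means more dye released from RNA so lower well fluorescence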
ALR H2O2 inh: human ALR oxidase inhibition via reduced H2O2; P55789; purified ALR, DTT oxidation, H2O2 HRP-luminol luminescence; inhibition, % (concentration not given with the values); actives 3.8% (n = 290,000); AID 485317;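 active means mean replicate inhibition above about 79%, with every replicate also reaching it, limit read from the data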
LANA-H2A inh: blocks KSHV LANA binding to histone H2A/H2B; actives 0.6% (n = 320,000); cell-free LANA-H2A/H2B peptide, fluorescence polarization; inhibition, % (test concentration not listed); in the data active means inhibition mostly above about 10%, no sharp cut-off; inactive means mostly below about 6.7%
ABHD5-PLIN5 inh: inhibitors of human ABHD5-perilipin-5 interaction | Split G. princeps luciferase complementation, luminescence, 4 h | inhibition, % at 4 µM | actives 0.78% (n = 360,000) | AID 602281;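 active means inhibition above the mean inhibition across every tested compound plus 3 SD, cut at about 22% in these data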;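 further: 0% = DMSO only wells and the 100% control is not disclosed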
Rtt109 Vps75: inhibitors of Candida albicans Rtt109/Vps75 histone acetyltransferase; purified Rtt109/Vps75, ThioGlo CoA-SH fluorescence, 4 h; Q5AAJ8; actives 0.16% (n = 330,000); inhibition, % at 34.9 µM; AID 540336;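 active means inhibition of at least 50% in every replicate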
PRMT1 inh: blocks human protein arginine methyltransferase 1; Q99873; recombinant PRMT1, activity-based probe fluorescence polarization; inhibition, % at 2.79 µM; actives 1.3% (n = 370,000);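 active means inhibition above about 21% made by adding two undisclosed values, limit read from the data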
* hit, by the source's call; ? = inconclusive; . = no result shown. Sampled rows, rich in hits. Any-hit rate of the full collection: about 5.9%.

SMILES	rCAG binder	ALR H2O2 inh	LANA-H2A inh	ABHD5-PLIN5 inh	Rtt109 Vps75	PRMT1 inh
CCn1ncc(S(=O)(=O)N2CCN(c3cccc(OC)c3)CC2)c1C	-6	47	4	-3	-4	0
CCn1c2ccc(C)cc2c2nnc(SCCN3CCOCC3)nc21	-4	31	1	5	10	2
COc1ccccc1CNc1ccc(CNc2ncn[nH]2)cc1	9	87*	-2	6	4	0
Fc1cccc(CSc2ccc(-c3ccco3)nn2)c1	3	50	2	1	-14	24*
COc1ccc(C(=O)NC(=S)NNC(=O)Cc2cccs2)cc1	9	99*	3	-5	3	8
CC1CCN(C(=O)c2ccc(NS(=O)(=O)c3cccc4cccnc34)cc2)CC1	-2	-16	-10	8	10	-2
COCCN(CCOC)S(=O)(=O)c1ccc(C(=O)Nc2nc(C)c(C(C)=O)s2)cc1	1	100*	-2	7	5	-2
Cc1cccc(C)c1NC(=O)C1C(c2ccc3c(c2)OCO3)=Nc2ccccc2N1C(=O)c1cccc2ccccc12 (stereo not given)	17	.	.	5	.	1
O=C1CN(C(=O)/C=C/c2ccc(Cl)cc2)c2ccccc2N1	-2	-10	-4	2	56*	-4
CC1=CC2=NC(=O)CC(C)(C(=O)N(CC(=O)NC3CCCC3)c3ccccc3F)N2C=C1 (stereo not given)	1	2	5	1	-10	3
O=C(/C=C/c1ccc(N2CCCCC2)c([N+](=O)[O-])c1)c1ccc(O)cc1	20	4	1	22*	1	-2
COc1ccc(S[C@]2(C(=O)N3CCOCC3)CC(=O)N(c3ccc(C#N)cc3)[C@@H]2c2ccc(OC)cc2)cc1	7	.	.	.	.	5
Cc1c(C(=O)c2ccc(Cl)cc2[N+](=O)[O-])c2ccccn2c1CCC#N	0	95*	6	10	17	-1
CC(C)(C)c1csc(NC(=O)Cc2ccc(S(=O)(=O)N3CCOCC3)s2)n1	11	.	.	-2	19	5
O=C(c1ccc(O)cc1)c1ccc(C(=O)c2ccc(O)cc2)cc1	2	-13	13*	1	-1	-2
Nc1ccc(N2CCN(c3ccc(Cl)c(Cl)c3)CC2)cc1	2	58	-2	2	3	0
O=C1Nc2cc(Cl)ccc2Nc2cscc21	12	.	2	-7	4	23*
Cc1ccc2cc(CCl)c(Cl)nc2c1	1	98*	4	0	10	0
COC(=O)c1cc(OC)c(OC)cc1NC(=S)Nc1cc(Cl)ccc1OC	2	14	-1	-1	-4	-4
Cc1cc(F)ccc1C(O)c1ncc(-c2cccc(F)c2)[nH]1 (stereo not given)	1	.	.	9	.	-1
COC(=O)c1ccc(CNC(=O)CNc2cc(C(F)(F)F)ccc2N2CCOCC2)cc1	1	99*	2	-8	7	-1
CC12CCC(C(=O)NNc3ccccc3)(C(=O)C1=O)C2(C)C (stereo not given)	1	98*	-2	1	3	0
COc1ccc(NC2CCCN(C(=O)COc3ccc(Cl)cc3C)C2)cc1OC (stereo not given)	-4	96*	0	-5	1	7
O=[N+]([O-])c1c(NCCCO)cc(Sc2ccc(Cl)cc2)c2nonc12	1	22	4	6	7	14
COC(=O)Cn1ncc(N2CC(C)OC(C)C2)c(Cl)c1=O (stereo not given)	0	-15	4	1	-7	-2
SMILES	rCAG binder	ALR H2O2 inh	LANA-H2A inh	ABHD5-PLIN5 inh	Rtt109 Vps75	PRMT1 inh
Cc1cc(C)cc(C(O)c2ncc(-c3ccccc3C)[nH]2)c1 (stereo not given)	8	.	.	-1	.	2
C=C(C)CSc1nc2sc3c(c2c(=O)n1-c1ccc(OC)cc1)CCN(C)C3	11	1	1	.	.	3
CCOC(=O)c1cnc2ccc(C)cc2c1Nc1ccc(N2CCOCC2)cc1	-6	98*	-3	8	15	-3
CCCCn1c(=NC(=O)c2cccnc2)c(C(=O)OCC)cc2c(=O)n3ccccc3nc21	3	.	.	-5	-12	3
COc1cc(CNc2ncnc3c2ncn3[C@H]2CN(Cc3cccc(C(F)(F)F)c3)C[C@@H](CO)O2)cc(OC)c1OC	4	.	.	3	.	-4
CC(C)Cn1c(=O)cc(N2CCN(c3cccc(C(F)(F)F)c3)CC2)[nH]c1=O	.	.	.	.	.	-1
N#Cc1c(-c2ccccc2)cc(C2CC2)nc1SCC(=O)O	14	21	2	-2	2	0
CCNc1ccc(N=Nc2c(C)n(C)n(-c3ccccc3)c2=O)cc1	-3	99*	-1	4	?	-3
CC1(C)Cc2c(c(N3CCOCC3)nc3sc(-c4ccc(C(=O)O)o4)c(N)c23)CO1	33	50	1	6	-24	4
CCOC(=O)C1(Cc2cccc(Cl)c2)CCCN(C(=O)c2ccco2)C1 (stereo not given)	-3	-3	4	0	-12	-1
CCOC(=O)C1=C(O)/C(=C/c2cccc(OC)c2O)N=C1C	-1	78*	2	0	-1	4
CC(=O)c1cccc(S(=O)(=O)N2CCC(C(=O)O)CC2)c1	2	-5	0	6	58*	-2
O=C(CSCc1ccc([N+](=O)[O-])cc1)NN=C1CCCCCC1	0	88*	-2	2	-3	0
CC1(c2nnnn2Cc2ccccc2)CCC(=O)N1Cc1ccc(F)cc1 (stereo not given)	-2	.	.	9	.	0
C=CCN1C(=O)/C(=C/C(=O)OC)S/C1=N\NC(=O)c1ccccc1	-4	4	-3	23*	.	-2
Cc1cc2c(Nc3ccc(O)cc3)ncnc2s1	3	94*	1	1	2	5
COc1ccc(N2CCN(CCCNC(=O)COc3ccc(C)cc3)CC2)cc1	-2	.	.	.	.	5
CC(=O)Nc1ccc(NC(C)=O)s1	1	87*	1	-3	-5	-1
COc1cccc(C(O)c2ncc(-c3ccccc3Cl)[nH]2)c1 (stereo not given)	2	.	.	-8	.	-2
COc1cc(CNc2ccc(N3CCCC3)cc2)cc(Cl)c1OC	12	19	2	-4	6	4
Cc1ccccc1NC(=S)Nc1ccc2[nH]c(=O)[nH]c2c1	1	88*	-5	-3	0	2
O=C(Cc1cccc2ccccc12)Nc1nc(-c2cccc([N+](=O)[O-])c2)cs1	3	1	4	6	-2	1
Cc1ccc(OCC(=O)N2CCN(S(=O)(=O)c3ccc4c(c3)OCCO4)CC2)c(C)c1	0	-26	12	-11	1	-2
